From PubChem BioAssay AID492967 (ICCB-Longwood Screening Facility, Harvard Medical School, 2010)
Values joined by “and” are separate entries in the source; they are usually repeats but may differ in a detail not shown here. Equal values may be shown once. Hit rate of the full screen: of about 140,000 compounds, about 320 (0.23%) were called active. No stated cut-off is given here; in the data, active means z-score mostly below about -2.9 (no sharp cut-off); inactive means mostly above about -1.9. Only a selection was taken, and actives are over-represented in it overall. Where a structure was tested more than once in an assay, its records may differ in their call.

Tested on: CapD gamma-glutamyltranspeptidase (Bacillus anthracis Ames Ancestor)
Experiment: Bacillus anthracis CapD inhibitors, primary screen, biochemical, fluorescence intensity (AID 492967)
Conditions: purified CapD enzyme, fluorescence intensity read-out; stronger effect = lower value

| SMILES | z-score |
| --- | --- |
| CCOC(=O)c1cc2cccc(NC(=O)c3cccc(C(F)(F)F)c3)c2[nH]1 | -0.595 (inactive) |
| COc1cccc(C(=O)c2cc3ccc(O)cc3oc2=O)c1 | -6.04 (active) |
| COc1cc(/C=C2/N=C(c3ccc(Cl)c([N+](=O)[O-])c3)OC2=O)cc(OC)c1OC | 0.85 (inactive) |
| Cc1cc(C)nc(N2CCN(C(=O)C(C)(C)C)CC2)n1 | -0.02 (inactive) |
| O=C(COC(=O)c1ccccc1)Nc1ncc(Cl)cc1Cl | 0.31 (inactive) |
| CCC(C)NC(=O)c1onc(C)c1Cl (centres undefined) | -0.44 (inactive) |
| N#Cc1c(-c2ccccc2)cc(-c2ccccc2)c(C#N)c1N | 21 (inactive) |
| COc1ccc2nc3oc(C(=O)NC4CC4)cc3cc2c1 | 3.45 (inactive) |
| CN1C(=O)C(=Cc2cn(CC(=O)NCc3ccco3)c3ccccc23)C(=O)N(C)C1=O | -0.57 (inactive) |
| CCOC(=O)c1ccc(N2N=C(C(F)(F)F)/C(=C/c3cc(Cl)c(O)c(OC)c3)C2=O)cc1 | -0.22 (inactive) |
| CCCNC(=O)Nc1ccc2snnc2c1 | 26.7 (inactive) |
| CC1CCN(CC(=O)N2c3ccccc3C(C)(c3ccccc3)CC2(C)C)CC1 (centres undefined) | 0.18 (inactive) |
| CCCCc1ccc2nc(N)sc2c1 | -0.715 (inactive) |
| CCOC(=O)c1cc2cccnc2nc1C | -0.34 (inactive) |
| O=c1c(-c2cc3ccccc3o2)[n+]([O-])c2ccccc2n1O | 2.82 (inactive) |
| CCC(C)c1ccc(N2C(=O)C=CC2=O)cc1 (centres undefined) | -0.045 (inactive) |
| CCOc1cccc2cc(C(=O)Nc3ccc(Oc4ccccc4)cc3)c(=O)oc12 | 1.48 (inactive) |
| C=CCOC(=O)c1cc(-c2ccc(/C=C3/NC(=S)NC3=O)o2)ccc1Cl | 0.96 (inactive) |
| COc1ccc(CCNC(=O)CCC(=O)Nc2nc(-c3cc4ccccc4oc3=O)cs2)cc1OC | 0.27 (inactive) |
| O=c1oc2ccccc2cc1-c1nc(-c2ccc(Cl)cc2)cs1 | 0.955 (inactive) |
| O=C(Cn1c2ccccc2c(=O)c2cc(Cl)ccc21)Nc1ccc(OCc2ccccc2)cc1 | 0.395 (inactive) |
| O=C1NC(=S)N/C1=C\c1c(F)cccc1Cl | -4.06 (active) |
| Cc1cccc(N2CCN(C(=O)c3cccc(N4C(=O)C5C6C=CC(C6)C5C4=O)c3)CC2)c1C (centres undefined) | -0.42 (inactive) |
| O=C(OC1CCCCC1=O)c1ccc(O)cc1 (centres undefined) | -0.295 (inactive) |

| SMILES | z-score |
| --- | --- |
| CCCCOc1ccc(C(=O)Nc2ccc3nc(SCC(=O)NCC4CCCO4)sc3c2)cc1 (centres undefined) | 0.345 (inactive) |
| Cc1c(NC(=O)c2cccnc2)c(=O)n(-c2ccccc2)n1C | -0.255 (inactive) and -5.24 (active) |
| CC1=C(C(=O)OCCc2ccccc2)C(c2ccccc2C(F)(F)F)NC(=O)N1C (centres undefined) | -0.495 (inactive) |
| CCC(=O)NCCc1nc2ccccc2n1CC | -0.29 (inactive) |
| CCO/C=C1\SC(=S)N(Cc2ccccc2)C1=O | -0.945 (inactive) |
| CC1(C)OCC([C@H]2O[C@@H]3OC(C)(C)OC3C2OC(=O)Nc2ccc(Cc3ccc(NC(=O)OC4C5OC(C)(C)O[C@H]5O[C@@H]4C4COC(C)(C)O4)cc3)cc2)O1 (some centres undefined) | -0.275 (inactive) |
| COc1ccccc1N1CCN(c2ncnc3sc(C(=O)Nc4ccc5c(c4)OCCO5)c(C)c23)CC1 | -0.055 (inactive) |
| CCOc1ccc(C(=O)/C(C)=N/O)cc1 | -1.18 (inactive) |
| COc1ccc2oc(=O)c(C(=O)NC(C)(C)C)cc2c1 | 13.9 (inactive) |
| CC(C)(C)c1ccc(S(=O)(=O)Nc2ccc3c(c2)N(S(=O)(=O)c2cccc(C(F)(F)F)c2)CC3)cc1 | -0.6 (inactive) |
| O=C(COC(=O)Cc1ccsc1)Nc1ccccc1C(F)(F)F | -1.17 (inactive) |
| Cc1cccc(-n2nc3c(c2NC(=O)/C=C\c2ccco2)CSC3)c1C | -4.94 (active) |
| CC(C)C(=O)Nc1c2c(nn1-c1ccccc1)CSC2 | 0.225 (inactive) |
| CCN1C[C@]2(OC(=O)c3ccccc3NC(C)=O)CC[C@H](OC)[C@@]34C2C[C@@H]([C@@H]13)[C@@]1(O)C[C@H](OC)[C@H]2CC4[C@]1(O)[C@H]2OC (some centres undefined) | 7.48 (inactive) |
| O=C(O)c1cc2c(s1)CS(=O)(=O)C2 | -3.92 (active) |
| CC12CCC(C(=O)Nc3ncc(Cl)cc3Cl)(CC1=O)C2(C)C (centres undefined) | -1.89 (active) |
| C/C(=N\NC(=O)C1CCCCC1)c1cccs1 | -0.47 (inactive) |
| CN(C(=O)Cn1nc(Cc2ccncc2)c2ccccc2c1=O)c1ccccc1 | 5.11 (inactive) |
| CN(Cc1ccccc1)C(=O)Cn1ncc2c3ccccc3n(Cc3ccccc3F)c2c1=O | 0.685 (inactive) |
| C=CCNC(=S)Nc1ccn(Cc2ccccc2C)n1 | -0.535 (inactive) |
| CCN1C(=O)/C(=C2/Sc3ccccc3N2C2CCCCC2)SC1=S | -0.02 (inactive) |
| O=C(c1ccco1)N1CCN(Cc2cccc(C(F)(F)F)c2)CC1 | 0.64 (inactive) |
| CN(c1ncnc2c1nc1n2CCCCC1)C1CCCCC1 | 0.88 (inactive) |
| O=C(NC(=O)N1CCOCC1)c1ccc(S(=O)(=O)N2CCOCC2)cc1 | 0.605 (inactive) |

| SMILES | z-score |
| --- | --- |
| CC(C)(C)NC(=S)NNc1c(Cl)cncc1Cl | 0.41 (inactive) |
| O=C(Nc1nccs1)c1cc(=O)c2ccccc2o1 | -0.41 (inactive) |
| COc1cc(Br)c(C2C(C(=O)OCCOc3ccccc3)=C(C)NC3=C2C(=O)CCC3)cc1OC (centres undefined) | 22.1 (inactive) |
| CC1CCC(C(C)C)C(OCC(O)CN2CCN(c3ccccc3)CC2)C1 (centres undefined) | 0.045 (inactive) |
| Cn1cc(CC(=O)Nc2ccccc2)c2ccccc21 | -0.8 (inactive) |
| O=C(O)c1ccccc1-c1ccccc1C(=O)Nc1nccs1 | 0.375 (inactive) |
| CC(=O)N1CCCN(S(=O)(=O)c2cccc3nonc23)CC1 | -0.285 (inactive) |
| CCN(c1ccccc1)S(=O)(=O)c1cc2c(cc1C)n(C)c(=O)c(=O)n2C | 4.49 (inactive) |
| CCC(C)(C)c1cc2cc(NS(=O)(=O)c3ccccc3)ccc2[nH]1 | -0.4 (inactive) |
| Cc1c(Cl)cccc1NC(=O)c1ccc(-n2cccn2)c([N+](=O)[O-])c1 | 2.56 (inactive) |
| O=C(O)c1cc2cccnc2nc1C(F)(F)F | -0.285 (inactive) |
| O=C(OCC(=O)N1CCCCC1)c1ccc(OC(F)(F)F)cc1 | 0.135 (inactive) |
| CCC(C(=O)Nc1cccc(OC)c1)N1C(=O)CCn2nccc21 (centres undefined) | 0.745 (inactive) |
| CCN(CC)C(=O)Cn1ncc2c3ccccc3n(Cc3ccccc3)c2c1=O | 2.73 (inactive) |
| Cc1cc2c(cc1C)CSC(c1cc(Cl)cc(Cl)c1O)SC2 | -0.005 (inactive) and -0.385 (inactive) |
| ClCCOc1nc(N2CCOCC2)nc(N2CCOCC2)n1 | -0.68 (inactive) |
| O=C(NCCc1ccccc1)c1cc2c(s1)CS(=O)(=O)C2 | 0.17 (inactive) |
| O=C(OCCN1C(=O)c2ccccc2C1=O)c1ccc(Cl)cc1 | 0.395 (inactive) |
| CN(C)/C=C/C(=O)C(Cc1ccc(Cl)cc1)Cc1ccc(Cl)cc1 | -0.33 (inactive) |
| CC(NC(=O)Cn1nc(-c2ccc(Cl)cc2)c2ccccc2c1=O)c1ccccc1 (centres undefined) | -0.405 (inactive) |
| COc1ccc(OC)c(-n2c(=S)[nH]c3cc(C(=O)Nc4ccc(OC)c(OC)c4)ccc3c2=O)c1 | -1.08 (inactive) |
| CCN1CCN(CCNC(=O)c2ccc(NC(=O)C3=CSCCO3)cc2)CC1 | -0.9 (inactive) |
| Cc1ccc(C(=O)N/C(=C\c2ccccc2)C(=O)Nc2c(C)n(C)n(-c3ccccc3)c2=O)cc1 | -0.355 (inactive) |
| O=C(O)c1cc2ccccc2c(=O)s1 | 0.97 (inactive) |

| SMILES | z-score |
| --- | --- |
| Fc1ccccc1-c1nc(N2CCC3(CC2)OCCO3)c2ccccc2n1 | -0.275 (inactive) |
| NC(=O)CCc1cn(-c2ccccc2)nc1-c1ccccc1 | -0.045 (inactive) |
| CCOc1ncccc1C(=O)Nc1cccc(C(F)(F)F)c1 | -0.145 (inactive) |
| COc1ccc(C2Nc3ccccc3C(=O)N2c2ccccc2)cc1CSc1nc2ccccc2s1 (centres undefined) | 34.5 (inactive) |
| CCOC(=O)C1=C(C)NC(C)=C(C(=O)OCC)C1c1cn(-c2ccccc2)nc1-c1ccc(F)cc1 | 3.54 (inactive) |
| CC(C)NC(=O)CN1CCN(S(=O)(=O)c2cc(Cl)ccc2Cl)CC1 | -0.36 (inactive) |
| O=C1CCc2ccccc2CN1 | 0.13 (inactive) |
| C=C1Cn2c(nnc2-c2ccc(Br)cc2)S1 | 0.32 (inactive) |
| O=c1cc(CO)oc(C(Nc2cccc(C(F)(F)F)c2)c2ccccn2)c1O (centres undefined) | -6.66 (active) |
| CC(C)Oc1ccccc1Oc1ccc([N+](=O)[O-])cn1 | -0.145 (inactive) |
| COc1ccc(CSc2nc(N)nc(-c3cccs3)c2C#N)cc1 | 3.26 (inactive) |
| CCOC(=O)C1=CN(Cc2ccc(OC)cc2)C=C(C(=O)OCC)C1c1cc(Br)c(OCC)c(OC)c1 | 22.1 (inactive) |
| COC(=O)Nc1c(C)n(C)n(-c2ccccc2)c1=O | 0.115 (inactive) |
| CC(C)(C)OC(=O)/N=C(\N)N(CCCC(NC(=O)OC(C)(C)C)C(=O)NCc1cccs1)C(=O)OC(C)(C)C (centres undefined) | -0.295 (inactive) |
| O=C1/C(=C/c2ccc(Br)cc2)C=C(c2ccccc2)N1c1ccccc1Br | -0.72 (inactive) |
| CN(CC(=O)O)S(=O)(=O)c1ccc2oc3ccccc3c2c1 | 0.355 (inactive) |
| Cc1ccc(S(=O)(=O)c2cnc(SCC(=O)N3CCCc4ccccc43)[nH]c2=O)cc1 | -0.55 (inactive) |
| OC(CSCc1ccc(Cl)cc1)(c1ccccc1)c1ccccc1 | -0.53 (inactive) |
| CCN1C(=O)/C(=C2/Sc3ccccc3N2CCCS(=O)(=O)O)SC1=S | -3.94 (active) |
| CC(Oc1ccc(OC(C)C(=O)/C=C/N(C)C)cc1)C(=O)/C=C/N(C)C (centres undefined) | -1.18 (inactive) |
| CC(C)(C)C(=O)N(Cc1cccnc1)Cc1ccc(Cl)cc1Cl | -0.865 (inactive) |
| O=C1CCCC2=C1C(c1ccc(Cl)cc1)c1c(ccc3ccccc13)N2 (centres undefined) | 0.255 (inactive) |
